The source of these data is PubChem BioAssay (NCI).

The structures appear in SMILES notation. About 83,000 compounds went through this panel and 20% of them were active in at least one assay; those are over-represented in the sample as a whole.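 Cell lines were cultured in 96-well plates, exposed to a single compound concentration, and assessed for percent growth 48 hours later.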 Unmarked numbers belong to inactive results. The source made the active and inactive calls. How the source made its calls: active means growth percent below 10; inactive means the rest.

Holding throughout (assay): NCI-60 one-dose screen, 48 h (100 = growth as untreated, 0 = no growth, -100 = all killed)
Holding throughout (details): 10 µM unless noted

Assay [1] has as its system HCT-15 colon.
The test system of assay [2] is HT29 colon.
Assay [3] has as its system SNB-75 CNS.
Assay [4] relates to SNB-19 CNS.
The test system of assay [5] is U251 CNS.
The test system of assay [6] is PC-3 prostate.
Assay [7] relates to SK-MEL-5 melanoma.
The subject of assay [8] is UACC-62 melanoma.
For assay [9], the system named is LOX IMVI melanoma.
The test system of assay [10] is SK-MEL-28 melanoma.
Assay [11] relates to SK-MEL-2 melanoma.
Assay [12] relates to EKVX NSCLC.
In assay [13] the test system is SN12C renal.
Assay [14] has as its system UO-31 renal.
Assay [15] deals with TK-10 renal.
For assay [16], the system named is ACHN renal.
Assay [17] has as its system A498 renal.
Assay [18] has as its system CCRF-CEM leukemia.
Assay [19] relates to MOLT-4 leukemia.
Assay [20] has as its system SR leukemia.

In the case of `CCCCc1nc(Cl)c(C2CC(c3ccc(Cl)cc3)=NN2c2cc(Cl)cc(Cl)c2)[nH]1` (stereo not given), the growth in assay [1] was 86.5%; in assay [2] it was 85.4%; in assay [3], 65.6%; in [4], 93%; in assay [5], 90.7%; in [6], 45.6%. For the same molecule, the growth was 69.1% in assay [7]; 78.2% in assay [8]; 67.2% in assay [9]; 99.8% in [10]; 96% in assay [11]; 57.8% in assay [12]. The growth in assay [13] is 45.4%; in assay [14], 52.7%; in [15] it was 94.2%; in assay [16], 14.2%; in assay [17] it was 84%; in assay [18], 51.6%. Moreover, the growth is 24.6% in assay [19] and 61.8% in assay [20].
With `CCSc1ccc(C2C(Br)C(=O)N2c2cc(OC)c(OC)c(OC)c2)cc1` (stereo not given), the growth in [1] is 15.2%; in assay [2], 2.99% (active); in assay [3], 51.1%; in assay [4] it was 33.4%; in assay [5] it was 12.1%; in assay [6], 20%. For the same molecule, the growth in [7] is -11.3% (active); in [8], 29.6%; in [9], 25.7%; in assay [10], 56.7%; in [11], 63.7%; in [12], 70.2%. For the same molecule, the growth in assay [13] was 31.6%; in assay [14] it was 26.2%; in assay [15], 76.6%; in [16], 32.6%; in assay [17], -14.3% (active); in assay [18], 12.3%. For the same molecule, the values for the growth in [19] and in assay [20] were 20% and 16.3%, respectively.
`CS(=O)(=O)O[C@@H]1C(=O)N(c2cc3c4ccccc4ccc3c3ccccc23)[C@H]1c1ccc(F)cn1`: the growth is 29.1% in assay [1]; 3.71% (active) in assay [2]; -0.245% (active) in [3]; 38.3% in assay [4]; 29.5% in assay [5]; 34.7% in assay [6]. The growth in assay [7] is 13.6%; in assay [8], 34%; in [9], 34.2%; in assay [10], 68.6%; in assay [11], 14.4%; in assay [12], 47.1%. For the same molecule, the growth in assay [13] was 40.6%; in assay [14], 46.9%; in assay [15], 81.7%; in [16] it was 52%; in assay [17] it was 14.6%; in assay [18], 10.4%. Further, the growth in assay [19] was 24.3%; in assay [20] it was 11.4%.
With `O=C(O)CCNC1CCCCC1`, the growth was 99.4% in assay [1]; 106% in assay [2]; 90.3% in assay [3]; 91.2% in [4]; 94.2% in [5]; 94.8% in assay [6]. Moreover, the growth in assay [7] was 108%; in assay [8], 100%; in assay [9], 94.1%; in assay [10], 100%; in assay [11], -21.2% (active); in assay [12], 115%. Further, the growth in assay [13] was 88.3%; in assay [14] it was 83.4%; in [15], 118%; in [16], 103%; in assay [17] it was 94.6%; in assay [18], 102%. Besides, the growth was 103% in [19] and 105% in [20].
Regarding `COc1ccccc1Nc1nnc(-c2ccc(Cl)cc2)o1`, the growth in assay [1] is 33.1%; in [2], 16.1%; in assay [3], 55.1%; in assay [4], 46.4%; in [5], 34.4%; in assay [6] it was 56.7%. Further, the growth in assay [7] was 37.6%; in [8] it was 51.8%; in [9], 51.7%; in [10], 64%; in [11], 34.4%; in [12], 50.8%. Moreover, the growth in [13] is 59.6%; in assay [14], 69.5%; in [15], 68.9%; in assay [16] it was 72.2%; in [17], 45.3%; in [18] it was 38%. Further, the growth was 19.5% in assay [19] and 19.7% in assay [20].
As for `OCCNc1nc(NCCO)nc(Nc2ccc(C3=NN(c4ccc(Cl)cc4)C(c4ccc(Cl)cc4)C3)cc2)n1` (stereo not given), the growth in assay [1] is 48.4%; in assay [2] it was 30.5%; in [3], 51.1%; in [4] it was 78.1%; in assay [5] it was 43%; in [6] it was 32.8%. The growth is 78.2% in [7]; 77.9% in assay [8]; 28.2% in assay [9]; 54.4% in assay [10]; 52% in [11]; 65% in assay [12]. Also, the growth in assay [13] is 80.1%; in [14], 45.5%; in [15], 87.6%; in [16] it was 51.1%; in [17], 85.7%; in assay [18], 25.1%. Further, the growth in [19] was 29.4%; in assay [20], 25.5%.
Turning to `COc1ccc(-n2cc(-c3ccc(Cl)c(Cl)c3)[nH]c2=O)cc1OC`, the growth in assay [1] was 93.4%; in assay [2], 97.2%; in assay [3], 91.8%; in assay [4] it was 90.9%; in assay [5], 91.7%; in assay [6] it was 93.2%. Further, the growth in [7] is 104%; in assay [8], 87.5%; in [9], 96.3%; in assay [10], 103%; in assay [11], 97.7%; in assay [12], 93.6%. In addition, the growth in assay [13] is 102%; in [14], 95%; in assay [15], 96.6%; in assay [16], 105%; in assay [17] it was 79.3%; in [18], 3.68% (active). For the same molecule, the growth in [19] is 144%; in assay [20], 40.1%.
As to `COc1ccc2c(c1)C1(C(=O)N2)C(C#N)=C(c2ccccc2)Nc2c1c(-c1ccccc1)nn2-c1ccccc1` (stereo not given), the growth was 85% in assay [1]; 43% in assay [2]; 33.8% in assay [3]; 59.7% in assay [4]; 9.08% (active) in assay [5]; 7.28% (active) in [6]. Also, the growth in [7] is 58.6%; in assay [8], 85.1%; in assay [9] it was 52.7%; in [10], 42.9%; in assay [11], 84.9%; in [12], 78.4%. For the same molecule, the growth in assay [13] was 1.61% (active); in assay [14] it was 80.1%; in assay [15], 90.7%; in [16], 88.2%; in [17] it was 50.1%; in assay [18] it was 16.6%. The growth in assay [19] was 38.2%; in assay [20], 21.5%.
Turning to `C#C[C@@]1(O)[C@@H](CO)O[C@@H](n2cc(Cl)c3c(N)ccnc32)[C@@H]1O`, the growth in assay [1] was 50.8%; in [2], 38.7%; in [3], 140%; in assay [4] it was 89.9%; in assay [5], 16%; in assay [6] it was 36.7%. In addition, the growth is 70.8% in assay [7]; 105% in [8]; 42% in [9]; 100% in [10]; 76.9% in [11]; 89.7% in [12]. Also, the growth was 78.8% in [13]; 72.2% in assay [14]; 122% in assay [15]; 64.8% in [16]; 87.7% in assay [17]; 58.4% in [18]. Besides, the growth in assay [19] was 45.6%; in assay [20] it was 68.9%.
Take `Nc1ccccc1NS(=O)(=O)c1ccc(Cl)cc1`: the growth in [1] is 102%; in assay [2] it was 91.7%; in assay [3], 81.8%; in [4], 96.6%; in assay [5], 101%; in assay [6], 91.5%. Moreover, the growth was 94.4% in assay [7]; 91.4% in assay [8]; 92.1% in [9]; 96.8% in assay [10]; 93.7% in [11]; 98.4% in assay [12]. In addition, the growth is 103% in assay [13]; 83.9% in assay [14]; 90.8% in [15]; 94.8% in [16]; 81.5% in assay [17]; 96.6% in assay [18]. The growth in assay [19] is 97.1%; in [20], 89.6%.
Consider `CN(C)c1ccc(-c2ccc3[nH]c(=O)nc(-c4ccc(F)cc4)c3c2)cn1`, for which the growth in assay [1] is 33.2%; in assay [2] it was 11%; in assay [3] it was 11.2%; in assay [4], 36.2%; in [5], 31.3%; in assay [6] it was 41.7%. For the same molecule, the growth in [7] is 20.3%; in assay [8], 28.4%; in assay [9], 41.3%; in assay [10], 69.2%; in assay [11] it was 30.8%; in assay [12], 55.9%. In addition, the growth in assay [13] was 45.3%; in assay [14], 52.9%; in assay [15], 73.7%; in [16], 52.3%; in assay [17], 18.5%; in [18] it was 12%. Besides, the growth in assay [19] was 28.1%; in [20], 18.3%.
With `COc1cc(-c2cn(-c3ccc(Cl)c(Cl)c3)c(=O)[nH]2)cc(OC)c1OC`, the growth in assay [1] is 103%; in [2], 102%; in assay [3] it was 104%; in [4], 81.6%; in [5], 95.6%; in assay [6], 104%. Also, the growth is 101% in assay [7]; 95.3% in assay [8]; 97.7% in assay [9]; 110% in assay [10]; 97% in assay [11]; 95.3% in [12]. The growth was 87.5% in assay [13]; 93.6% in [14]; 94.7% in assay [15]; 96.5% in assay [16]; 110% in assay [17]; 99.6% in [18]. For the same molecule, the values for the growth in [19] and in [20] were 85.1% and 31%, respectively.
With `COC(=O)/C=C1\SC(=Nc2cccc(Cl)c2)N(CCc2c[nH]c3ccccc23)C1=O`, the growth in [1] is 29%; in assay [2], 8.6% (active); in assay [3], 84.5%; in assay [4], 54.4%; in [5], 41.1%; in [6] it was 31.8%. The growth in assay [7] is 63.3%; in [8], 18.3%; in [9] it was 5.31% (active); in assay [10], 64.8%; in assay [11], 40.6%; in assay [12], 71.9%. Also, the growth was 44.5% in [13]; 58.5% in [14]; 73.4% in assay [15]; 63.9% in assay [16]; 61.5% in assay [17]; 5.03% (active) in [18]. Also, the results for the growth in assay [19] and in assay [20] were -17.6% (active) and -7.91% (active), respectively.
On to `N#Cc1c(-c2ccc(Cl)cc2)cc(-c2cc3ccccc3o2)nc1SCC(=O)c1ccc(Cl)cc1`, for which the growth is 91.4% in assay [1]; 97.1% in assay [2]; 76.7% in [3]; 99.9% in assay [4]; 93.8% in [5]; 84.6% in [6]. The growth in assay [7] is 100%; in [8], 93.5%; in [9], 91%; in assay [10], 100%; in assay [11], 91%; in assay [12], 116%. Moreover, the growth was 94.2% in assay [13]; 79.8% in [14]; 139% in assay [15]; 86.9% in assay [16]; 111% in assay [17]; 106% in [18]. In addition, the growth was 95.1% in assay [19] and 80.2% in [20].
